{"source": "PubChem BioAssay"}
{"test_system": "Sonic hedgehog protein (Shh)", "assay": "small-molecule binders of Shh protein, primary screen, biochemical, small-molecule microarray, 635/667 nm fluorescence (AID 1151);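 note: Shh protein binding to compounds spotted on small-molecule microarray slides; score combines spot fluorescence intensity with signal-to-noise across triplicate slides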", "details": "small-molecule microarray binding, 635 nm fluorescence; higher = more signal"}
{"compound": "CO[C@H]1COC(=O)[C@@H](Cc2ccccc2)NC(=O)[C@@H](C)COC(=O)CCC[C@@H]1C", "composite z-score": 0.787}
{"compound": "CCOC(=O)[C@H](CC(C)C)NC(=O)CCC1CC(OC(=O)NCCc2ccc(F)cc2)CC2(CCCC(COC(=O)NCCc3ccccc3OC)O2)O1", "note": "(some centres undefined)", "composite z-score": 0.567}
{"compound": "CCc1cc2c(nc1CC)CCN(CCC(C)=NO[C@H](C)c1cn([C@H](CO)Cc3ccccc3)nn1)C2", "composite z-score": 0.236}
{"compound": "CO[C@H]1COC(=O)CC=C[C@@H](C)[C@H](NS(=O)(=O)c2ccc(C)cc2)COC(=O)CCC[C@@H]1C", "composite z-score": 0.417}
{"compound": "C=Cc1ccc([C@H]2N[C@H](C(=O)O)CC[C@@H]2C)cc1", "composite z-score": 0.36}
{"compound": "CO[C@H]1COC(=O)[C@@H](C)COC(=O)[C@H](COCc2ccccc2)NC(=O)CC=C[C@H]1C", "composite z-score": 1.88}
{"compound": "CCOC(=O)[C@H](CC(C)C)NC(=O)CCC1CC(OC(=O)NCc2cccc3ccccc23)CC2(CCCC(COC(=O)NCCC(C)C)O2)O1", "note": "(some centres undefined)", "composite z-score": 0.784}
{"compound": "CO[C@H]1COC(=O)CC=C[C@@H](C)[C@H](OC)COC(=O)[C@@H]2CCCN2C(=O)CC=C[C@@H]1C", "composite z-score": 2.18}
{"compound": "O=C1[C@H]2[C@H]3[C@H](O)[C@H](O)CC(=NOCc4ccccc4)[C@H]3CC[C@H]2C(=O)N1Cc1ccc2c(c1)OCO2", "composite z-score": 0.394}
{"compound": "Cc1ccc(S(=O)(=O)NC(CCc2ccccc2)CC(=O)C(C)(C)C)cc1", "note": "(centres undefined)", "composite z-score": 0.71}
{"compound": "O=C1C=C[C@@H](O)[C@@H]2[C@@H]3C(=O)N(C[C@@H]4CCCO4)C(=O)[C@@H]3CC[C@@H]12", "composite z-score": 0.159}
{"compound": "CC(C)=CCCC(C)=CCON=C1C[C@@H](O)[C@@H](O)[C@@H]2[C@@H]3C(=O)N(Cc4ccccc4)C(=O)[C@@H]3CC[C@@H]12", "composite z-score": 1.88}
{"compound": "CCOC(=O)[C@H](CC(C)C)NC(=O)CCC1CC(OC(=O)NCCc2ccc(F)cc2)CC2(CCCC(COC(=O)NCCc3ccc(Cl)cc3)O2)O1", "note": "(some centres undefined)", "composite z-score": 1.62}
{"compound": "CC(=O)Nc1ccc([C@@H]2N[C@H](C(=O)O)CC[C@H]2C)cc1", "composite z-score": 0.2}
{"compound": "CCOC(=O)NN=C1C[C@@H](O)[C@@H](O)[C@@H]2[C@@H]3C(=O)N(c4cccc(Oc5ccccc5)c4)C(=O)[C@@H]3CC[C@H]12", "composite z-score": 0.206}
{"compound": "Cc1ccc(S(=O)(=O)N[C@H]2COC(=O)CC=C[C@H](C)[C@@H](NS(=O)(=O)c3ccc(C)cc3)COC(=O)CC=C[C@@H]2C)cc1", "composite z-score": 0.483}
{"compound": "CC1O[C@H]2C3=C(C(=O)[C@@H]4O[C@@H]4[C@H]3O)[C@@H]1C1[C@@H](C)OC=C3[C@H](O)C4O[C@@H]4C(=NOCc4ccccc4)[C@]312", "note": "(some centres undefined)", "composite z-score": 0.242}
{"compound": "C[C@@H](c1ccccc1)N1C(=O)[C@H]2[C@H]3[C@H](O)[C@H](O)CC(=NO[C@@H]4O[C@H](CO)[C@@H](O)[C@H](O)[C@H]4O)[C@@H]3CC[C@H]2C1=O", "composite z-score": 0.116}
{"compound": "CON=C(C)CCC(=O)OC[C@H]1O[C@H](c2ccccc2)C=C[C@@H]1Oc1ccc(OC)cc1", "composite z-score": 0.556}
{"compound": "COC(=O)[C@H](C)NC(=O)CCC1CC(OC(=O)NCc2ccc3c(c2)OCO3)CC2(CCCC(COC(=O)NCC(c3ccccc3)c3ccccc3)O2)O1", "note": "(some centres undefined)", "composite z-score": 1.97}
{"compound": "COC(=O)[C@H](C)NC(=O)CCC1CC(OC(=O)NCCc2ccc(F)cc2)CC2(CCCC(COC(=O)NCCC(C)C)O2)O1", "note": "(some centres undefined)", "composite z-score": 1.22}
{"compound": "O=C1[C@H]2[C@H]3[C@H](O)[C@H](O)CC(=NOCc4ccccc4)[C@@H]3CC[C@H]2C(=O)N1c1ccc(F)cc1F", "composite z-score": 0.068}
{"compound": "CC(C)=CCCC(C)=CCON=C1C[C@@H](O)[C@@H](O)[C@@H]2[C@@H]3C(=O)N(C4CCCCC4)C(=O)[C@@H]3CC[C@@H]12", "composite z-score": 1.08}
{"compound": "CC(C)CON=C1C[C@@H](O)[C@@H](O)[C@@H]2[C@@H]3C(=O)N(Cc4ccc5c(c4)OCO5)C(=O)[C@@H]3CC[C@H]12", "composite z-score": 1.45}
{"compound": "CCOC(=O)[C@H](Cc1ccccc1)NC(=O)CCC1CC(OC(=O)NCc2ccc3c(c2)OCO3)CC2(CCCC(COC(=O)NCCc3ccccc3OC)O2)O1", "note": "(some centres undefined)", "composite z-score": 0.995}
{"compound": "Cc1cc2c(c(=O)o1)[C@@H](O)[C@H]1O[C@H]1C2=O", "composite z-score": 1.1}
{"compound": "CC(=O)O[C@H]1C2=CO[C@H](C)[C@H]3[C@H]4C5=C([C@H](O)[C@H]6O[C@H]6C5=O)[C@H](OC4C)[C@@]23C(=O)[C@@H]2O[C@@H]21", "note": "(some centres undefined)", "composite z-score": 0.604}
{"compound": "CCOC(=O)[C@H](Cc1ccccc1)NC(=O)CCC1CC(OC(=O)NCc2cccc3ccccc23)CC2(CCCC(COC(=O)NCc3ccccc3)O2)O1", "note": "(some centres undefined)", "composite z-score": 0.58}
{"compound": "CO[C@@H]1COC(=O)[C@@H](C)COC(=O)[C@@H](C)NC(=O)CC=C[C@@H]1C", "composite z-score": 1.51}
